# From PubChem BioAssay
# CFTR F508del cor – F508del CFTR correction, initial screen, CFBE line, single point; CFBE cells, YFP halide quenching; stimulated with forskolin plus potentiator P3; % fluorescence drop versus neutral controls; activity (quench increase), % at 7.58 µM; 350,000 compounds, 0.36% hits;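 active = mean added fluorescence quench of at least 8% versus neutral control, with both replicates also reaching 8%; inconclusive = only one of the mean or replicate conditions met; inactive = mean below 8% and not both replicates reaching 8%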;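 note: cells transiently co-express mutant CFTR-F508del with the halide-sensitive YFP; corrector assay measuring rescue of mutant channel to the surface after 24 h compound exposure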
# PGC1a acetyl inh – inhibitors of PGC1a acetylation signal, primary screen, cell-based, U2OS, AlphaScreen, inhibitor mode; AlphaScreen anti-acetyl-lysine; with virally co-expressed GCN5 acetyltransferase; inhibition, % at 15.6 µM; 350,000 compounds, 0.17% hits; AID 651687, 2012;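 active = every replicate shows inhibition of at least 40%; inconclusive = mean inhibition at least 40% but some replicate below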
# HIV Env fusion – inhibitors of HIV-1 Env-driven cell-cell fusion, primary screen, HeLa-JRFL effector, CEM21 target cells, luciferase; inhibition, % at 12.3 µM; 360,000 compounds, 1.1% hits;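 active = mean replicate inhibition score of at least 50 and every replicate individually at or above 50; inconclusive = only one of the two criteria met; inactive = mean below 50 and not all replicates reaching 50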
# GSIS activator – GLuc luminescence reporter in INS-1E cells, primary screen for activators of glucose-dependent secretion of insulin | activation, % at 16.6 µM | INS-1E GLuc reporter insulin secretion, 2-3 h | 370,000 compounds, 0.61% hits;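 active = lowest replicate activation of at least 40%, so every replicate reaches that level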
# PAX8 inh HTS – inhibitors of PAX8-driven TPO luciferase reporter, primary screen, RMG-I cells, single concentration; SteadyGlo, 24 h; 360,000 compounds, 1.2% hits; inhibition, % at 12.6 µM;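 active = mean replicate inhibition at least 60% with every replicate also reaching 60%; inconclusive = only one of the two criteria is met; inactive = mean below 60% and not all replicates reaching 60%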;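 note: luciferase light reporting Pax8 driven TPO promoter activity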
# EWS-Fli block – EWS/Fli-driven NR0B1 reporter inhibitors, primary screen, A673 cells, NR0B1 luciferase, luminescence, MLPCN library; viability-normalised; 350,000 compounds, 0.67% hits; inhibition, % at 12.6 µM; AID 651661, 2012;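 active = mean inhibition of at least 50% after viability correction, with every replicate also passing that limit; inconclusive = mean reaches 50% but only one of two replicates passes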;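 note: firefly luciferase signal divided by Alamar Blue viability fluorescence both relative to DMSO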
# Numbers stand for hits; - = inactive; ? = inconclusive; . = no result shown; [ ] = another dose, or the depositor's remark. An excerpt weighted towards active compounds, which were near 2.7% of everything screened.
SMILES,CFTR F508del cor,PGC1a acetyl inh,HIV Env fusion,GSIS activator,PAX8 inh HTS,EWS-Fli block
CSc1cccc(N2CC(C(=O)Nc3cccc(S(=O)(=O)N4CCCC4)c3)CC2=O)c1 (stereo not given),-,-,116,-,-,-
CCCCOC(=O)NC1CCS(=O)(=O)C1 (stereo not given),.,.,-,-,.,.
COCCOC(=O)N1C(=O)[C@@]2(c3ccccc31)[C@H](c1ccccc1OCCO)N1[C@H](c3ccccc3)[C@H](c3ccccc3)OC(=O)[C@H]1[C@@H]2C(=O)N1CCN(c2ncccn2)CC1,-,.,-,.,-,-
CO[C@H]1CN(C)C(=O)c2cc(NS(C)(=O)=O)ccc2OC[C@@H](C)N(C(=O)c2ccc3c(c2)OCO3)C[C@@H]1C,-,-,.,-,-,-
Cc1noc(C)c1S(=O)(=O)Nc1cccc2c1O[C@H](CN(C)C(=O)NC1CCCCC1)[C@H](C)CN([C@H](C)CO)C2=O,-,-,-,-,-,-
Cc1ccc(S(=O)(=O)N(CC(=O)NCCC2=CCCCC2)Cc2ccccc2)cc1,.,-,104,.,.,.
CCc1noc(C)c1C(=O)N1CCN(c2cccc(C)c2C)CC1,-,.,-,-,-,-
CCN(CC)C(=O)CSc1n[nH]c(=O)n1CCc1ccccc1,-,-,-,-,-,-
CCOCCCNC(=O)c1ccc2c(c1)N=C(CC)c1cc(Br)ccc1S2,-,-,-,-,91,61
C/C=C/c1cnc2c(c1)C(=O)N([C@H](C)CO)C[C@H](C)[C@H](CN(C)C(=O)C1CC1)O2,-,-,-,-,.,-
O=C(NCC(c1ccco1)N1CCc2ccccc21)C(=O)Nc1ccc(F)cc1F (stereo not given),-,.,-,-,-,57.6
NS(=O)(=O)c1ccc(NC(=O)c2cc(Cl)ccc2Cl)cc1,-,.,-,-,-,-
Cc1cc(=O)n(C)c2ccccc12,-,.,-,-,-,-
c1ccc(-c2cc(CN3[C@@H]4CNC[C@H]3C4c3ccc(-c4ccncc4)cc3)no2)cc1 (stereo not given in full),-,-,.,-,-,-
C[C@H]1CN([C@@H](C)CO)C(=O)c2cc(NC(=O)Nc3ccc(C(F)(F)F)cc3)ccc2O[C@@H]1CN(C)S(=O)(=O)c1cn(C)cn1,-,-,.,-,.,-
O=C(O)c1ccccc1NC(=O)C1CCCO1 (stereo not given),.,-,-,.,.,.
O=C(C[C@@H]1C=C[C@H](NC(=O)CC2CC2)[C@H](CO)O1)NCc1ccc(Cl)cc1,-,-,-,-,-,-
CN(C)C=NC(=O)c1ccc(N2CCN(c3ncc(C(F)(F)F)cc3Cl)CC2)cc1,.,-,.,72,.,.
Cc1ccc(F)cc1-c1nc(NC(C)C)nc2cc(-c3ccccc3)sc12,-,.,-,66,-,-
Cc1ccc(-c2cnc3c(c2)C(=O)N([C@H](C)CO)C[C@@H](C)[C@H](CN(C)C(=O)c2cccc(F)c2)O3)cc1,-,-,-,-,-,-
CO[C@H]1CN(C)C(=O)c2cc(NC(C)=O)ccc2OC[C@@H](C)N(C(=O)CC2CC2)C[C@@H]1C,-,-,-,-,.,-
Cc1noc(C)c1NC(=O)Nc1cccc2c1O[C@H](CN(C)S(=O)(=O)c1cccs1)[C@H](C)CN([C@H](C)CO)C2=O,-,-,.,-,.,-
CCOC(=O)C1=C(C)N(C[C@@H]2CC[C@@H](Cc3ccc(-c4ccccc4)cc3)O2)C(=O)NC1c1cccc2ccccc12 (stereo not given in full),-,.,-,-,-,-
C[C@@H]1CN([C@H](C)CO)C(=O)c2cc(C#Cc3ccccn3)cnc2O[C@@H]1CN(C)Cc1ccncc1,-,-,-,-,.,-
COc1ccc(OC)c(C2=Nn3c(nnc3-c3ccncc3)SC2)c1,-,-,-,40.6,-,-
SMILES,CFTR F508del cor,PGC1a acetyl inh,HIV Env fusion,GSIS activator,PAX8 inh HTS,EWS-Fli block
Cc1ccnc2ccc(SC(F)(F)F)cc12,-,-,-,-,86.7,-
C[C@@H]1CCCCO[C@@H](CN(C)Cc2ccc(Cl)c(Cl)c2)[C@@H](C)CN([C@H](C)CO)C(=O)c2cc(NC(=O)Nc3ccc(C(F)(F)F)cc3)ccc2O1,-,-,-,-,-,-
CC[C@@H](C)[C@@H]1CN([C@@H](CN2CCC[C@H]2CN2C(N)=NC[C@H]2C(C)C)C(C)C)C(=N)N1CCCC1CCCC1,-,-,-,-,84,-
CSC(=S)NCc1cccnc1,.,-,-,-,64,-
COCC(=O)N(C)C[C@H]1Oc2ncc(-c3ccc(C#N)cc3)cc2C(=O)N([C@H](C)CO)C[C@H]1C,-,-,-,-,-,-
C=CCN=C1CC(C)(C)C(C(=O)OC)C(O)=C1C(=O)CCC (stereo not given),-,-,-,73,-,-
COc1ccc(C#Cc2ccc3c(c2)[C@]2(C(=O)N3)[C@H](c3ccc(OCCO)cc3)N3[C@H](c4ccccc4)[C@H](c4ccccc4)OC(=O)[C@H]3[C@@H]2C(N)=O)cc1,-,-,-,.,73,-
Cc1cccc(N2CCN(C(=O)c3cccn4c(=O)c5c(C)c(C)sc5nc34)CC2)c1C,.,-,-,156,.,.
C[C@H]1CN([C@@H](C)CO)C(=O)Cc2cc(NC(=O)c3ccncc3)ccc2O[C@@H]1CN(C)C(=O)Nc1cccc2ccccc12,-,-,-,-,-,-
O=C(NCc1ccc(F)cc1)C1(c2cccs2)CCOCC1,-,.,.,-,123,-
O=C(CSc1nnc(-c2ccccc2)n1-c1ccc(Cl)cc1)N/N=C/c1ccccc1C(=O)O,-,45,-,-,-,-
CCn1c2ccccc2c2cc(CNCc3ccc(OC)cc3OC)ccc21,-,.,56.4,-,-,-
O=C(O)C[C@@H]1C=C[C@H](NC(=O)Nc2ccccc2)[C@H](CO)O1,-,-,58[16.7 µM],-,-,-
CC(C)NC(=O)N(C)C[C@@H]1Oc2ccc(NC(=O)Nc3ccc(F)cc3)cc2CC(=O)N([C@@H](C)CO)C[C@@H]1C,-,-,-,-,-,-
O=C(C[C@@H]1CC[C@H](NC(=O)c2ccccc2)[C@H](CO)O1)NCCc1ccncc1,-,-,-,-,.,-
CCC(=O)N1C[C@@H]2[C@H](c3ccccc31)[C@H](CO)N2CC1CCCC1,-,-,.,-,-,-
Cc1ccc(S(=O)(=O)/N=C2\C=C(Nc3ccc(O)cc3)C(=O)c3ccccc32)cc1,.,86,.,.,.,.
C[C@@H]1CN([C@@H](C)CO)C(=O)c2cc(NS(=O)(=O)c3ccccc3)ccc2O[C@@H](C)CCCCO[C@H]1CN(C)Cc1ccc(C(F)(F)F)cc1,-,-,-,-,?,-
